Among all 310,000 compounds or so, about 14,000 (4.5%) showed an effect of 50% or more. The effect is printed as a negative number. The full list was thinned out, with strong results kept by preference.
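Further: peak tail current of the secondary pulse compared with the same well before compound.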

In the assay the target is human ether-à-go-go-related gene (hERG) potassium channel (human, UniProt Q12809). Description: primary screen, population patch clamp on CHO cells stably expressing hERG; higher = less effect of the substance.
Chain of human ether-à-go-go-related gene (hERG) potassium channel (Q12809 whole entry, looked up): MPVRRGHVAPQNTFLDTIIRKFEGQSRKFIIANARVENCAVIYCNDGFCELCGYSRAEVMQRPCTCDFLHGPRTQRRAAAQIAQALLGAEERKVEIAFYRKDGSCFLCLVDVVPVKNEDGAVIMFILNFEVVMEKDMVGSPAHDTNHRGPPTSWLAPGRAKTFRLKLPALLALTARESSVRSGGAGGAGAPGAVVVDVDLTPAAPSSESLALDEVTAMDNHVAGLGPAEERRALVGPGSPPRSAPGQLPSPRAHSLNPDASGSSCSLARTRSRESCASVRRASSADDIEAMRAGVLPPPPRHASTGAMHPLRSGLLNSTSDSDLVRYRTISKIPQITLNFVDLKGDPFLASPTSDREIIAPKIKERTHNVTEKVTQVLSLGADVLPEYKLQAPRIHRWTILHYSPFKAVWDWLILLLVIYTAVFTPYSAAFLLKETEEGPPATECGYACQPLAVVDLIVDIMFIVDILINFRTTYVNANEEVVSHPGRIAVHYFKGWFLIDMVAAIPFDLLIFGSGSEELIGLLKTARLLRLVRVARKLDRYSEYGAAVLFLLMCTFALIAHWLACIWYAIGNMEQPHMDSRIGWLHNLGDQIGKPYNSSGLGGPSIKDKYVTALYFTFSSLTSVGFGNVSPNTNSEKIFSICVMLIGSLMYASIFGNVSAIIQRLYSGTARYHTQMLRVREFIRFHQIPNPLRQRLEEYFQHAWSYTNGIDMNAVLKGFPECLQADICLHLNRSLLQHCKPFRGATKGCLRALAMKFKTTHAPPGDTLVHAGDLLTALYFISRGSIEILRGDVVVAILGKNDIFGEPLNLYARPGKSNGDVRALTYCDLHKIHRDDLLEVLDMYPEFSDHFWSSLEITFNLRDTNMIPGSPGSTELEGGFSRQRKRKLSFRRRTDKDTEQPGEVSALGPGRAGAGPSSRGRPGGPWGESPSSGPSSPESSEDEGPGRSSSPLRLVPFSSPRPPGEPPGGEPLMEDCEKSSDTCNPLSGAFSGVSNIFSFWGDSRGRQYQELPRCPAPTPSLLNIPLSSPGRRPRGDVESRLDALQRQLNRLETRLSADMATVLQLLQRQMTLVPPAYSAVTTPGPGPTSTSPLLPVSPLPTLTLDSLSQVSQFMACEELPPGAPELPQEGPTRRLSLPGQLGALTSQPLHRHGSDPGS
Turning to `CN(CCC#N)C(=O)COC(=O)c1ccccc1C(=O)c1ccc(Cl)c([N+](=O)[O-])c1`, the “hERG current change (%, negative = inhibition) at 10uM” value is -0.749%.
The figure for `Cc1cccc(C)c1NC(=S)N(CCCN1CCCCC1)Cc1ccco1` is -25.7%; for `CCc1nnc(NC(=O)C(=O)NCCOC(=O)c2ccccc2Cl)s1` it is 5.68%.
As for `COC(=O)c1ccc(CNC(=O)c2ccc3c(c2)S(=O)(=O)N=C2CCCCCN23)cc1`, the figure is -10.5%; as for `CCCCn1c(N)c(N(CCOC)C(=O)CSCc2ccc(C)cc2)c(=O)[nH]c1=O`, 13.4%; as for `O=C(NCC1CCCN(C(=O)CN2CCCCC2)C1)c1ccccc1Cl` (stereo not drawn), 13%.
As for `CCOC(=O)c1c(NC(=O)CN2C(=O)NC3(CCCCCC3)C2=O)sc(C)c1-c1ccc(C)cc1`, the figure is 4.24%.
Consider `O=C(CSc1cn(CCNC(=O)c2ccccc2)c2ccccc12)NCC1CCCO1` (stereo not drawn), for which the “hERG current change (%, negative = inhibition) at 10uM” value is -10.9%.
For `O=C(Nc1ccc(F)cc1)N(CCCN1CCOCC1)Cc1cc2cc3c(cc2[nH]c1=O)OCO3`, the “hERG current change (%, negative = inhibition) at 10uM” value turned out to be -49.3%.
As for `CSc1cccc(CN2CCN(CCc3ccccc3)C(CCO)C2)c1` (stereo not drawn), the “hERG current change (%, negative = inhibition) at 10uM” value is reported as -80.4%.
As to `O=c1oc2c(-c3cccc(F)c3)cc(O)cc2s1`, the “hERG current change (%, negative = inhibition) at 10uM” value is reported as 8.45%.
As for `COc1ccc(NC(=O)CN(C)CC(=O)Nc2sc3c(c2C(N)=O)CCC3)cc1`, the “hERG current change (%, negative = inhibition) at 10uM” value is -79%.
As for `CSc1cccc(NC(=O)C2CCN(C(=O)c3ccccc3C)CC2)c1`, the figure is -18.7%; as for `COc1ccc(OC)c(C(=O)c2c(C)oc3cc([N+](=O)[O-])c(O)c([N+](=O)[O-])c23)c1`, 13.3%.
As to `N#C/C(=C\c1cn(-c2ccccc2)nc1-c1cccnc1)c1nnc2n1CCCCC2`, the “hERG current change (%, negative = inhibition) at 10uM” value is recorded as -63.2%.
As for `C=C(C)Cn1c(N2CC(C)CC(C)C2)nc2c1c(=O)[nH]c(=O)n2C` (stereo not drawn), the figure is 2.46%.
The figure for `Fc1ccc(-c2cc(C(F)(F)F)n3ncnc3n2)cc1` is 26.8%; for `CCOC(=O)N1CCN(c2cc3nccnc3cc2F)CC1` it is -12.5%; for `CC(=O)/C(C(=N)N1CCN(C(c2ccccc2)c2ccccc2)CC1)=C(\C)O` it is 8.3%.
As for `CCCC12CN3CCN(CC(C3)/C1=N\NC(=O)c1ccccc1N)C2`, the figure is -4.19%; as for `OC(COc1cccc2ccccc12)CN1CCN(c2ccccc2)CC1` (stereo not drawn), -33.2%.
For the molecule `CCCCCCCCOC(=O)c1nc(Cl)c(Cl)c(N)c1Cl`, the “hERG current change (%, negative = inhibition) at 10uM” value is on record as -66.3%.
With `Cc1[nH]c2ccccc2c1/C=N/NC(=O)CNC(=O)Cc1ccccc1`, the “hERG current change (%, negative = inhibition) at 10uM” value was determined as 15.5%.
Turning to `Cn1c(=O)n(Cc2ccc(Cl)cc2)c(=O)c2c1nc1n2CCN1Cc1ccco1`, the “hERG current change (%, negative = inhibition) at 10uM” value is -21.5%.
Regarding `Cc1ccc(/C=N/Nc2ccc3ccccc3n2)o1`, the “hERG current change (%, negative = inhibition) at 10uM” value was determined as -47.4%.
On to `O=C(CCc1nc2ccccc2c(=O)[nH]1)NNC(=O)COc1ccc(Br)cc1`, for which the “hERG current change (%, negative = inhibition) at 10uM” value amounted to 6.48%.
On to `CC1=C(OC(=O)C(C)(C)C)C(C)(C)C(c2ccccc2)OC1=O` (stereo not drawn), for which the “hERG current change (%, negative = inhibition) at 10uM” value came out at -13.4%.
On to `Cc1ccccc1NC(=O)COC(=O)c1cc(=O)c2ccccc2o1`, for which the “hERG current change (%, negative = inhibition) at 10uM” value was -67.4%.
As for `Cc1ccc(C2(C)NC(=O)N(CC(=O)NCc3ccccc3Cl)C2=O)cc1` (stereo not drawn), the figure is 9.54%; as for `Br.O=S(=O)(c1ccc(-c2csc(Nc3ccc(Br)cc3)n2)cc1)N1CCCC1`, 10.2%.

(Values after paper PMC4336329 (PLoS ONE, 2015).)
